# Measured values as given in PubChem BioAssay (NCATS).
# Records with an inconclusive call do not appear. Values without a mark were called inactive. The call rests on the fitted dose curve; in most records, active means well fitted inhibition curve with a large enough effect; inconclusive means small, poorly fitted or top-dose-only effect; inactive means flat fitted curve, though single readings scatter.
# Assay: BET inhibitor-based combinations targeting novel dependencies in MECOM-rearranged (r) AML: AML-194 cell line (AID 2202237;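 further: plate controls were vehicle wells for no effect and wells without cells for full effect; nearly all actives have a fitted effect of over 40% in size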)
# Settings: AML-194 (MECOM-r AML) viability, CellTiter-Glo, 48 h; series mostly up to 46 µM; viability (% of control): at the top concentration
# How it was run: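 AML cell lines seeded at 500 cells/well, treated with 11-point dose curves for 48 h. Viability by CellTiter-Glo luminescence, normalised to DMSO and empty wells; activity expressed as AUC and per-cell-line Z-transformed AUC.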
row,Structure (SMILES),viability (% of control) [%]
1,CC[C@@H](C)[C@H](NC(=O)[C@H](CC1CCCCC1)NC(=O)c1ccno1)C(=O)N1CCC2(CCc3ccccc32)CC1,89.5
2,O=c1ncn2nc(Sc3ccc(F)cc3F)ccc2c1-c1c(Cl)cccc1Cl,96.9
3,CCOC(=O)c1c(C)n(C)c2ccc(O)cc12,106
4,CCN(CC)CCOc1ccc(Cc2ccccc2)cc1,102
5,C[C@]12CC[C@@H]3c4ccc(O)cc4C[C@@H](CCCCCCCCCS(=O)CCCC(F)(F)C(F)(F)F)[C@H]3[C@H]1CC[C@H]2O (stereo partly drawn),104
6,CN(C)c1ccc2cc(C(=O)N[C@@H](CCCN=C(N)CCl)C(=O)NCc3ccccc3)ccc2c1,80.8
7,Cc1nnc(NS(=O)(=O)c2ccc(N)cc2)s1,98.4
8,O=C(/C=C/N1C[C@H]2C[C@@H]1CN2c1ccccn1)c1ccccc1O,95.3
